From PubChem BioAssay (NCI)
Compounds without any hit were thinned out: in the full panel of roughly 83,000, 20% have a hit.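 Plates (96-well) were seeded with cells, treated with compound at one concentration, and incubated for 48 hours before percent growth was determined.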 The source made the active and inactive calls. How the source made its calls: active means growth percent below 10; inactive means the rest.

Experiments:
Test in all cases: NCI-60 one-dose screen, 48 h (100 = growth as untreated, 0 = no growth, -100 = all killed)
Settings in all cases: 10 µM unless noted
[1] = system: HCT-15 colon
[2] = system: HT29 colon
[3] = system: SNB-75 CNS
[4] = system: SNB-19 CNS
[5] = system: U251 CNS
[6] = system: PC-3 prostate
[7] = system: SK-MEL-5 melanoma
[8] = system: UACC-62 melanoma
[9] = system: LOX IMVI melanoma
[10] = system: SK-MEL-28 melanoma
[11] = system: SK-MEL-2 melanoma
[12] = system: EKVX NSCLC
[13] = system: SN12C renal
[14] = system: UO-31 renal
[15] = system: ACHN renal
[16] = system: CAKI-1 renal
[17] = system: A498 renal
[18] = system: CCRF-CEM leukemia
[19] = system: MOLT-4 leukemia
[20] = system: TK-10 renal

Measured: growth

Cc1onc(-c2ccccc2Cl)c1C(=O)N[C@@H]1C(=O)N2[C@@H]1SC(C)(C)[C@@H]2C(=O)O
inactive: [1] 106% | [2] 105% | [3] 103% | [4] 105% | [5] 98.4% | [6] 98.3% | [7] 101% | [8] 99.5% | [9] 99.9% | [10] 117% | [11] 110% | [12] 104% | [13] 103% | [14] 80.4% | [15] 104% | [16] 96.6% | [17] 114% | [18] 96.6% | [19] 90.5%

Clc1ccc2nc(CI)c(CI)nc2c1
inactive: [1] 27.1% | [2] 100% | [3] 96.6% | [4] 97.1% | [5] 71.7% | [6] 84.8% | [7] 75% | [8] 81.9% | [9] 14.9% | [10] 113% | [11] 82.5% | [12] 90.1% | [13] 59.4% | [20] 88.3% | [15] 87.7% | [17] 118%
active: [14] -31.8% | [18] 4.15% | [19] -27.4%

NC(=O)NC1(C(=O)O)CCCC1
inactive: [1] 99.9% | [2] 108% | [3] 100% | [4] 113% | [5] 99.9% | [6] 100% | [7] 111% | [8] 115% | [9] 103% | [10] 122% | [11] 108% | [12] 115% | [13] 105% | [14] 101% | [20] 108% | [15] 105% | [16] 99.9% | [18] 98.6% | [19] 98.2%

C[C@]12CCC(=O)C=C1CCC1C2[C@@H](O)C[C@@]2(C)C1CC[C@]2(O)C(=O)COC(=O)CCC(=O)O (some centres undefined)
inactive: [1] 112% | [2] 107% | [3] 123% | [4] 104% | [5] 105% | [6] 93.2% | [7] 98.6% | [8] 106% | [9] 98.5% | [10] 108% | [11] 123% | [12] 78.7% | [13] 57.2% | [14] 84.1% | [15] 102% | [16] 81.1% | [17] 118% | [18] 64.9% | [19] 115%

C[C@H]1c2cccc(O)c2C(O)=C2C(=O)[C@]3(O)C(O)=C(C(N)=O)C(=O)[C@@H](N(C)C)[C@@H]3[C@@H](O)[C@@H]21
inactive: [1] 31.2% | [2] 39.6% | [3] 47.3% | [4] 69.9% | [5] 33.1% | [6] 42.3% | [8] 34.1% | [9] 31.5% | [10] 65.4% | [11] 56.1% | [12] 46.7% | [13] 53.6% | [14] 32.6% | [15] 27.1% | [16] 14% | [17] 59.9% | [18] 39.1% | [19] 51.5%
active: [7] 9.29%

C[C@H]1O[C@@H](O[C@H]2[C@@H](O)C[C@H](O[C@H]3[C@@H](O)C[C@H](O[C@H]4CC[C@]5(C)C6CC[C@]7(C)[C@@H](C8=CC(=O)OC8)CC[C@]7(O)C6CC[C@@H]5C4)O[C@@H]3C)O[C@@H]2C)C[C@H](O)[C@@H]1O (some centres undefined)
active: [1] -85.6% | [2] -89.8% | [3] -80.8% | [4] -100% | [5] -100% | [6] -24.1% | [7] -100% | [8] -82.4% | [9] -100% | [10] -51.5% | [11] -68.5% | [12] -98.4% | [13] -52.4% | [14] -90.4% | [15] -68% | [16] -92.6% | [17] -28.5% | [18] -58.6% | [19] -36.9%

CCSCC1CC(O)(c2ccccc2)C(c2ccccc2)C(c2ccc(Cl)cc2)O1 (centres undefined)
inactive: [2] 13.5% | [3] 59.4% | [4] 28.5% | [11] 16.9% | [14] 11.9% | [15] 22.8% | [18] 13.3%
active: [1] 7.75% | [5] 5.12% | [6] 4.66% | [7] -94.8% | [8] 0.0955% | [9] -85.2% | [10] -18.7% | [12] -4.64% | [13] -49.9% | [16] -51.3% | [17] -13.3%

O=C(N/N=C/c1cccc(O)c1)c1ccc(C(F)(F)F)nc1Nc1cccc(C(F)(F)F)c1
inactive: [1] 11.5% | [4] 26.2% | [10] 24.7% | [11] 12.9% | [20] 15.6%
active: [2] 7.96% | [3] -5.22% | [5] 2.76% | [6] -8.91% | [7] 8.39% | [8] 0.893% | [9] -18.2% | [12] 5.06% | [13] 7.08% | [14] -9.68% | [15] -6.85% | [16] -22% | [18] -38.3% | [19] -20.5%

NC(=NCCCCCCN=C(N)/N=C(\N)Nc1ccc(Cl)cc1)/N=C(\N)Nc1ccc(Cl)cc1
inactive: [1] 17.2% | [4] 13.7% | [6] 20.7% | [9] 23.4% | [10] 32.8% | [12] 23.9% | [14] 46.6% | [15] 20.5% | [16] 10.3% | [17] 11.1% | [18] 12.5% | [19] 21.2%
active: [2] 7.91% | [3] -7.16% | [5] -5.76% | [7] -95.7% | [8] 8.7% | [11] -31.8% | [13] 5.89%

COc1cc(/C=N/OC(=O)Nc2ccccc2)cc(OC)c1OC
inactive: [1] 112% | [2] 104% | [3] 85.2% | [4] 105% | [5] 107% | [6] 91.1% | [7] 102% | [8] 90.5% | [9] 90.6% | [10] 104% | [11] 115% | [12] 117% | [13] 94.4% | [14] 69% | [20] 99% | [15] 107% | [16] 110% | [18] 98.1% | [19] 100%

O=C(Nc1ccccc1)c1cc(-n2cnc([N+](=O)[O-])c2)cc(-n2cnc([N+](=O)[O-])c2)n1
inactive: [1] 114% | [2] 107% | [3] 98.9% | [4] 106% | [5] 101% | [6] 88.8% | [7] 95.6% | [8] 103% | [9] 94.2% | [10] 122% | [11] 103% | [12] 107% | [13] 103% | [14] 92.3% | [20] 112% | [15] 100% | [17] 114% | [18] 89.3% | [19] 94.2%

Cc1cc(C)c(C(=O)c2cccs2)c(C)c1
inactive: [1] 102% | [2] 98.4% | [3] 86.2% | [4] 99.6% | [5] 97.5% | [6] 89.5% | [7] 109% | [8] 97% | [9] 102% | [10] 114% | [11] 100% | [12] 117% | [13] 94% | [14] 67.8% | [20] 96.2% | [15] 108% | [16] 95.2% | [18] 97.9% | [19] 104%

COc1ccc2c(c1)[n+](=O)c(/C=C/C(=O)c1cc(OC)c(OC)c(OC)c1)c(C)n2[O-]
inactive: [1] 11% | [2] 47% | [3] 68.7% | [4] 97% | [5] 53.7% | [6] 55.2% | [7] 93.4% | [8] 63.8% | [9] 51.3% | [10] 71.6% | [11] 56% | [12] 71.3% | [13] 40.5% | [14] 49.1% | [20] 62.9% | [15] 47.7% | [17] 99.3%
active: [18] -25.9% | [19] 0.943%

O=C(O)C1C(c2ccccc2)c2ccccc2C(O)C1CO (centres undefined)
inactive: [1] 98.2% | [2] 106% | [3] 80.7% | [4] 99.8% | [5] 105% | [6] 91.5% | [7] 107% | [8] 95.3% | [9] 103% | [10] 111% | [11] 98.7% | [12] 119% | [13] 98.1% | [14] 78.2% | [20] 102% | [15] 97.3% | [16] 112% | [18] 92.9% | [19] 104%

CCSc1nc(Nc2ccc(S(=O)(=O)Nc3ccon3)cc2)c(C#N)c(-c2cccc(Br)c2)n1
inactive: [1] 87.3% | [2] 91.8% | [3] 93.3% | [4] 100% | [5] 81.1% | [6] 79.6% | [7] 85.4% | [8] 91.5% | [9] 94.1% | [10] 103% | [11] 119% | [12] 87.7% | [13] 99.2% | [14] 102% | [15] 91.3% | [16] 87.8% | [17] 93.7% | [18] 77.7% | [19] 72.6%
